Results filed as inconclusive are left out. Calls of active or inactive are those of the source. Rule for the calls, unless noted: active = hit-call score of the fitted dose curve at least 0.9, where 1 is the maximum; inactive = score below 0.9.
Key:
[1] = target: Paired box protein Pax-6 (Homo sapiens) (UniProt P26367); assay: ATG_Pax6_CIS: Attagene CIS-FACTORIAL HepG2 Assay for human Paired Box 6 (PAX6) (AID 2282956); details: HepG2 CIS-FACTORIAL PAX6 reporter transcription, RNA readout; actives raise or lower the signal
Method in brief: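 Read-out is reporter transcript level, measured by RT-PCR with fluorescent primer extension and capillary electrophoresis after 24 h dosing of transfected HepG2 cells. Activity in either direction fitted relative to DMSO control.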

[2] = ATG_PXRE_CIS: Attagene CIS-FACTORIAL HepG2 Assay for human Pregnane X Receptor Element (PXRE) (AID 2282957); details: HepG2 Attagene CIS-FACTORIAL PXRE reporter, mRNA; actives raise or lower the signal
Method in brief: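 Fluorescent capillary electrophoresis of amplified reporter cDNA gave the signal, collected 24 h after dosing HepG2 cells that held transfected cis-element reporter constructs.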

[3] = ATG_PPRE_CIS: Attagene CIS-FACTORIAL HepG2 Assay for human Peroxisome Proliferator-activated Response Element (PPRE) (AID 2282958); details: HepG2 PPRE cis-element reporter, Attagene transcription factor profiling; actives raise or lower the signal
Method in brief: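 Cells are first transfected transiently with the multiplexed reporter library, then dosed for 24 h. Total RNA is reverse-transcribed, amplified, fluorescently end-labeled and HpaI-cut before capillary electrophoresis; activity is fitted bidirectionally against DMSO controls.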

[4] = ATG_RORE_CIS: Attagene CIS-FACTORIAL HepG2 Assay for human RAR-related Orphan Receptor Element (RORE) (AID 2282959); details: HepG2 Attagene cis-factorial RORE reporter, mRNA; actives raise or lower the signal
Method in brief: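 Cells were HepG2 carrying transfected cis-regulated reporter constructs, dosed for 24 hours. Total RNA was reverse-transcribed and reporter cDNA amplified, fluorescently labeled and sized by capillary electrophoresis. Activity was fitted bidirectionally relative to DMSO.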

[5] = ATG_Sox_CIS: Attagene CIS-FACTORIAL HepG2 Assay for human SRY-box transcription factor (SOX) (AID 2282960); details: HepG2 Attagene cis-factorial SOX reporter, mRNA; actives raise or lower the signal
Method in brief: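 Transient MRTU transfection of HepG2; 24 h compound incubation; TriZol RNA, oligo(dT) RT, PCR, 6-FAM primer extension, HpaI cut, CE. Bidirectional fit, DMSO = baseline.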

[6] = target: Transcription factor Sp1 (Homo sapiens) (UniProt P08047); assay: ATG_Sp1_CIS: Attagene CIS-FACTORIAL HepG2 Assay for human Specificity Protein 1 (Sp1) (AID 2282961); details: HepG2 Sp1 cis-reporter transcription, actives raise or lower the signal
Method in brief: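 Endogenous Sp1 activity was gauged in human liver HepG2 cells bearing transfected reporter units under a cis-regulating promoter. After 24 h dosing, reporter mRNA was quantified by RT-PCR with capillary electrophoresis, and activity fitted bidirectionally versus DMSO.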

[7] = ATG_SREBP_CIS: Attagene CIS-FACTORIAL HepG2 Assay for human Sterol Regulatory Element Binding (SREBP) (AID 2282962); details: HepG2 Attagene cis-factorial SREBP reporter, mRNA; actives raise or lower the signal
Method in brief: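 Endogenous SREBP activity read as cis-element-driven reporter transcript in transiently transfected HepG2, 24 h post-dosing; quantified via RT-PCR plus capillary electrophoresis of fluorescent fragments. Gain or loss of signal fitted relative to DMSO baseline.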

[8] = target: Signal transducer and activator of transcription 3 (Homo sapiens) (UniProt P40763); assay: ATG_STAT3_CIS: Attagene CIS-FACTORIAL HepG2 Assay for human Signal Transducer and Activator of Transcription 3 (STAT3) (AID 2282963); details: HepG2, Attagene cis-factorial STAT3 reporter transcription; actives raise or lower the signal
Method in brief: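 Uses human liver HepG2 transiently carrying cis-regulated reporter transcription units. Following 24 h dosing, reporter mRNA induction was detected by RT-PCR and capillary electrophoresis, analysed bidirectionally versus DMSO.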

[9] = ATG_TA_CIS: Attagene CIS-FACTORIAL HepG2 Assay for human TA Basal Promoter (AID 2282964); details: HepG2 Attagene CIS-factorial TA basal promoter reporter; actives raise or lower the signal
Method in brief: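 Fluorescence from labelled RT-PCR reporter fragments, separated by capillary electrophoresis, gives the signal. Cells: HepG2 transiently carrying multiple reporter units, 24 h chemical dosing. Gain or loss relative to DMSO.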

[10] = ATG_TCF_b_cat_CIS: Attagene CIS-FACTORIAL HepG2 Assay for human T-Cell-Factor with beta-catenin (TCF/b-cat) (AID 2282965); details: HepG2 TCF/beta-catenin cis-reporter transcription, actives raise or lower the signal
Method in brief: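 HepG2 cells transiently transfected with multiple cis-promoter-regulated reporter transcription units, so endogenous transcription factor activity is measured. Reporter mRNA read 24 hours after dosing by RT-PCR, fluorescent labelling and capillary electrophoresis; bidirectional fitting against DMSO.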

[11] = ATG_TGFb_CIS: Attagene CIS-FACTORIAL HepG2 Assay for human Transforming Growth Factor (TGF) (AID 2282967); details: HepG2 Attagene CIS TGFb reporter, mRNA transcription; actives raise or lower the signal
Method in brief: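 Bidirectional fitting relative to DMSO gave the endpoint. Underlying data: reporter mRNA from HepG2 cells carrying transiently transfected cis-regulated reporter constructs, harvested 24 h after dosing and analyzed by RT-PCR and capillary electrophoresis.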

[12] = target: X-box-binding protein 1 (Homo sapiens) (UniProt P17861); assay: ATG_Xbp1_CIS: Attagene CIS-FACTORIAL HepG2 Assay for human X-box Binding Protein 1 (XBP1) (AID 2282972); details: HepG2 XBP1 cis-element reporter, Attagene multiplex; actives raise or lower the signal
Method in brief: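 Reporter transcripts were quantified by RT-PCR with fluorescent primer extension and capillary electrophoresis after 24 h chemical exposure. Cells: transiently transfected HepG2 carrying cis-regulated reporter constructs; data fitted bidirectionally relative to DMSO.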

[13] = ATG_GAL4_TRANS: Attagene TRANS-FACTORIAL HepG2 Assay for GAL4 (Internal Marker) (AID 2282976; active = hit-call score of the fitted dose curve at least 0.9, where 1 is the maximum); details: HepG2 Attagene TRANS GAL4 internal marker reporter
Method in brief: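 HepG2 cells transiently transfected with multiplexed GAL4-UAS reporter constructs were dosed for 24 h. Reporter mRNA was measured by RT-PCR, 6-FAM primer extension, HpaI digestion and capillary electrophoresis, and gain of signal was fitted relative to DMSO.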

[14] = ATG_TAL_CIS: Attagene CIS-FACTORIAL HepG2 Assay for human TAL Basal Promoter (AID 2282966); details: HepG2 Attagene cis-factorial TAL promoter reporter; actives raise or lower the signal;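 note: background control endpoint measuring basal TAL promoter reporter mRNA not a specific factor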
Method in brief: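 Transiently transfected HepG2 (cis-regulated reporter units), 24 h treatment, mRNA read by fluorescent CE after RT-PCR; bidirectional fit, DMSO baseline.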

[15] = ATG_M_19_TRANS: Attagene TRANS-FACTORIAL HepG2 Assay for M19 Transcription Factor (Internal Marker) (AID 2282974; active = hit-call score of the fitted dose curve at least 0.9, where 1 is the maximum); details: HepG2 Attagene TRANS-FACTORIAL M19 internal marker reporter
Method in brief: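 Cells: human HepG2, transiently transfected with multiplexed reporter transcription units. Exposure: 24 h. Detection: RT-PCR of reporter mRNA with capillary electrophoresis. Analysis: gain-of-signal vs DMSO.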

[16] = target: Nuclear receptor subfamily 1 group I member 3 (Homo sapiens) (UniProt Q14994); assay: ATG_CAR_TRANS: Attagene TRANS-FACTORIAL HepG2 Assay for human Constitutive Androstane Receptor (CAR) (AID 2282969; active = hit-call score of the fitted dose curve at least 0.9, where 1 is the maximum;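 note: activators raise reporter mRNA above DMSO so AC50 marks induction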); details: HepG2 Attagene TRANS-FACTORIAL CAR reporter
Method in brief: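 Steps: transient transfection of HepG2 with multiple GAL4-UAS reporter units; 24 h compound incubation; RNA isolation, RT-PCR, 6-FAM primer extension, HpaI digest; capillary electrophoresis. Gain-of-signal relative to DMSO negative control.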

[17] = ATG_VDRE_CIS: Attagene CIS-FACTORIAL HepG2 Assay for human Vitamin D Receptor Element (VDRE) (AID 2282968); details: HepG2 VDRE cis-reporter transcription, actives raise or lower the signal
Method in brief: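 Transfected HepG2 reporter cells, chemical treatment 24 h. RNA isolated, cDNA amplified with reporter-specific primers, products analysed by capillary electrophoresis. Endpoint fitted in both directions versus DMSO.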

[18] = target: Estrogen receptor (Homo sapiens) (UniProt P03372); assay: ATG_ERa_TRANS: Attagene TRANS-FACTORIAL HepG2 Assay for human Estrogen Receptor alpha (ERa) (AID 2282970; active = hit-call score of the fitted dose curve at least 0.9, where 1 is the maximum); details: HepG2 Attagene TRANS ERa GAL4 reporter, mRNA
Method in brief: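 One of 30 multiplexed endpoints from a HepG2 TRANS system, this one reports ERa-Gal4-driven reporter mRNA. Transcripts were quantified 24 hours post-dosing by fluorescent RT-PCR and capillary electrophoresis, with activity scored as induction over DMSO.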

[19] = target: Steroid hormone receptor ERR1 (Homo sapiens) (UniProt P11474); assay: ATG_ERRa_TRANS: Attagene TRANS-FACTORIAL HepG2 Assay for human Estrogen-Related Receptor alpha (ERRa) (AID 2282971; active = hit-call score of the fitted dose curve at least 0.9, where 1 is the maximum); details: HepG2 Attagene TRANS reporter, ERRa transactivation
Method in brief: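 HepG2 cells transiently transfected with multiplexed GAL4-UAS reporter units reading chimeric ERRa-Gal4 activity; 24 h compound exposure. Reporter mRNA measured by RT-PCR, 6-FAM labelling, HpaI digest and capillary electrophoresis; gain of signal fitted versus DMSO baseline.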

[20] = target: Estrogen-related receptor gamma (Homo sapiens) (UniProt P62508); assay: ATG_ERRg_TRANS: Attagene TRANS-FACTORIAL HepG2 Assay for human Estrogen-Related Receptor gamma (ERRg) (AID 2282977; active = hit-call score of the fitted dose curve at least 0.9, where 1 is the maximum;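 note: hits increase reporter signal over DMSO so potencies reflect activators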); details: HepG2 Attagene TRANS reporter, ERRg transactivation
Method in brief: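 Exogenous NR-Gal4 chimera activity was assessed in HepG2 cells bearing transfected GAL4-UAS reporters. After 24 h dosing, total RNA underwent RT-PCR, fluorescent primer extension and HpaI digestion before capillary electrophoresis, with gain of signal scored against DMSO.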

Measured: AC50

Chain of X-box-binding protein 1 (Homo sapiens) (P17861 whole entry, looked up): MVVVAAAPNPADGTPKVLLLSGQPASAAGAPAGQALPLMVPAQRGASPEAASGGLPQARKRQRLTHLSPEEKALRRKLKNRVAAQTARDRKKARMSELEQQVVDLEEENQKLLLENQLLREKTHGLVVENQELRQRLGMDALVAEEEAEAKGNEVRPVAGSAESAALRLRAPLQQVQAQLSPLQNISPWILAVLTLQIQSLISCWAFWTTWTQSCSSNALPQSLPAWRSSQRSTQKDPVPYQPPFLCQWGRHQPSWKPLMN
Chain of Estrogen receptor (Homo sapiens) (P03372 whole entry, looked up, the tested form may be a part): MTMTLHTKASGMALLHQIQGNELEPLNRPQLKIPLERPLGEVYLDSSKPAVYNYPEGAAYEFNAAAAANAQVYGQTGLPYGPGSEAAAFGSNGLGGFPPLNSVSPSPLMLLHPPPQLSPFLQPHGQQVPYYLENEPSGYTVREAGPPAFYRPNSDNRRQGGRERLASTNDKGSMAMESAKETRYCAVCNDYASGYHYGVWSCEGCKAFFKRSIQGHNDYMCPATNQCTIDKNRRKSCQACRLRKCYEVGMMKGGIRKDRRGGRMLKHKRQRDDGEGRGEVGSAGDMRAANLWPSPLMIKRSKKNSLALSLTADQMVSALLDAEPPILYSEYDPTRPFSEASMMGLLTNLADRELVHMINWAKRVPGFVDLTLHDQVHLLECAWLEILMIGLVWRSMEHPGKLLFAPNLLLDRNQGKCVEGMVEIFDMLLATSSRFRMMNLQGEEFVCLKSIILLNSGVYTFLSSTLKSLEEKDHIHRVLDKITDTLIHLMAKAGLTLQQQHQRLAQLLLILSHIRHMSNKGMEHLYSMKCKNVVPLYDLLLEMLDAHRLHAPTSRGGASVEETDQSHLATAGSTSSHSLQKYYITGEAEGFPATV
Chain of Transcription factor Sp1 (Homo sapiens) (P08047 whole entry, looked up): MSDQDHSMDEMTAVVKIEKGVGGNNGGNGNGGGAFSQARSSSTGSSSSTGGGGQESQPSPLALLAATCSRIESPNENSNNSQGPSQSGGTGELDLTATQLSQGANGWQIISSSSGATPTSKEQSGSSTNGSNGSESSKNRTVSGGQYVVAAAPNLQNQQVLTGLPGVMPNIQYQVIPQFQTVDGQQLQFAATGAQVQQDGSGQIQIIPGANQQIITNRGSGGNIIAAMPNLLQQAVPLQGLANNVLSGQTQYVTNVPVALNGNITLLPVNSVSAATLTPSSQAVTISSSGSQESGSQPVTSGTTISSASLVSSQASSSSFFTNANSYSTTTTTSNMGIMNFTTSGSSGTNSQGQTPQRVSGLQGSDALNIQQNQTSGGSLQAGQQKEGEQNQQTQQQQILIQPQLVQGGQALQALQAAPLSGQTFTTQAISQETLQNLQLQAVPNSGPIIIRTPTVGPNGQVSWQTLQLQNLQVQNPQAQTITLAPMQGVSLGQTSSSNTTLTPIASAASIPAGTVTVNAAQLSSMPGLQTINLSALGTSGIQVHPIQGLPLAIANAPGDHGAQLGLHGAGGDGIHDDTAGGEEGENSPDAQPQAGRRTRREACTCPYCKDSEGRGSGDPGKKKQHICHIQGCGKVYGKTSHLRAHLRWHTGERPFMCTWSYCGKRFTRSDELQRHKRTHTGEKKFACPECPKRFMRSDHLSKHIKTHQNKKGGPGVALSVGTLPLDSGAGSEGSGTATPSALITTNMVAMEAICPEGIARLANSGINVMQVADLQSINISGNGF
Chain of Signal transducer and activator of transcription 3 (Homo sapiens) (P40763 whole entry, looked up): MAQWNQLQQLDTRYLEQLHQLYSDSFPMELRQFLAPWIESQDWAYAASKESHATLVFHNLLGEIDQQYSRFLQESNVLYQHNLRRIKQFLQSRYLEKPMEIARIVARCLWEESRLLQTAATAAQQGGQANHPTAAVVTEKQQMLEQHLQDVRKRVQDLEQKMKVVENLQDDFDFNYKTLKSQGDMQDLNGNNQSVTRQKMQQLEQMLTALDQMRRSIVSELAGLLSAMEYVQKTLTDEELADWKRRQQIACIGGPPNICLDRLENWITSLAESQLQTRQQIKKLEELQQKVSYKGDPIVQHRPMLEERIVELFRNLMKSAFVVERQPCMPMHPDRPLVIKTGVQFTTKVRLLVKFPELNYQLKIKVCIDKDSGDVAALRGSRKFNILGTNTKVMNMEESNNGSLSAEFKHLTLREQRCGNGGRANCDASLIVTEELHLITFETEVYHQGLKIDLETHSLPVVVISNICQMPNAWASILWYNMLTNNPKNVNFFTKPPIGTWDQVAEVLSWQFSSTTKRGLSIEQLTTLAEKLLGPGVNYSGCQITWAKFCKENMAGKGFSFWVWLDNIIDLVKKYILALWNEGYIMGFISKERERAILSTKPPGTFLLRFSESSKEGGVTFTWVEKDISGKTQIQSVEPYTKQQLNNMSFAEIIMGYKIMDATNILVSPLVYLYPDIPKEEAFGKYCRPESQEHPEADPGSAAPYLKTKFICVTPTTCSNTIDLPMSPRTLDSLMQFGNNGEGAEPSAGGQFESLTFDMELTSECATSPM
Chain of Paired box protein Pax-6 (Homo sapiens) (P26367 whole entry, looked up): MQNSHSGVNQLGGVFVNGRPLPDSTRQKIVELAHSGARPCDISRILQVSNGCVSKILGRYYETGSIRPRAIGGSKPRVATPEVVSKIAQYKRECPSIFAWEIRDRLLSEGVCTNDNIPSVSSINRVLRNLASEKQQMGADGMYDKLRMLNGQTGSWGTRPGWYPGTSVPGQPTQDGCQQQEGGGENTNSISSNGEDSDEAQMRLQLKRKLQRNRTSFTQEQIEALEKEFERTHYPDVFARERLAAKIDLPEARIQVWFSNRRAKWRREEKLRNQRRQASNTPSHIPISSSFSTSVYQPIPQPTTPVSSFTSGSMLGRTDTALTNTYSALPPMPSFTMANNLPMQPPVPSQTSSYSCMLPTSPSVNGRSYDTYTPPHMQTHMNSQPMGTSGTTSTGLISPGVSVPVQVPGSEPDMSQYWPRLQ
Chain of Steroid hormone receptor ERR1 (Homo sapiens) (P11474 whole entry, looked up, the tested form may be a part): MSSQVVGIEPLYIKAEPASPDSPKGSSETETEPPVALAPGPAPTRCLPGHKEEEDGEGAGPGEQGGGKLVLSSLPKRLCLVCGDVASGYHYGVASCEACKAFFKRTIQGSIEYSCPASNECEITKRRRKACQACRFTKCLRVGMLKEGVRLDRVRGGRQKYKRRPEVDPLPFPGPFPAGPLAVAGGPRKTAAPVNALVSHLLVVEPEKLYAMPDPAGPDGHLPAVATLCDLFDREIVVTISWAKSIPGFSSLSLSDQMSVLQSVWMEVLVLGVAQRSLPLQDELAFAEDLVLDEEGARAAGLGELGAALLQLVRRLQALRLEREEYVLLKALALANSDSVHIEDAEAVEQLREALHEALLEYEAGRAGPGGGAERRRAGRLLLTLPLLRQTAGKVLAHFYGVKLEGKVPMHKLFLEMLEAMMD
Chain of Nuclear receptor subfamily 1 group I member 3 (Homo sapiens) (Q14994 whole entry, looked up, the tested form may be a part): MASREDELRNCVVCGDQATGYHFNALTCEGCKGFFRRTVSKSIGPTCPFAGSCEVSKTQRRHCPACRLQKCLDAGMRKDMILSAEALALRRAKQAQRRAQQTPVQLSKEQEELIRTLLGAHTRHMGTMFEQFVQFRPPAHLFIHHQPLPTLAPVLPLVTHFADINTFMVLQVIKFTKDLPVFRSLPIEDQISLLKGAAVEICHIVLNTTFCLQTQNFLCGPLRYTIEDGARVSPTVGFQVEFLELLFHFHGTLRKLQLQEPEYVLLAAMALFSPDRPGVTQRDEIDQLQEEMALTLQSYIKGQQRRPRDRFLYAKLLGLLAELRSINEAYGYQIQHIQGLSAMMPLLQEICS
Chain of Estrogen-related receptor gamma (Homo sapiens) (P62508 whole entry, looked up, the tested form may be a part): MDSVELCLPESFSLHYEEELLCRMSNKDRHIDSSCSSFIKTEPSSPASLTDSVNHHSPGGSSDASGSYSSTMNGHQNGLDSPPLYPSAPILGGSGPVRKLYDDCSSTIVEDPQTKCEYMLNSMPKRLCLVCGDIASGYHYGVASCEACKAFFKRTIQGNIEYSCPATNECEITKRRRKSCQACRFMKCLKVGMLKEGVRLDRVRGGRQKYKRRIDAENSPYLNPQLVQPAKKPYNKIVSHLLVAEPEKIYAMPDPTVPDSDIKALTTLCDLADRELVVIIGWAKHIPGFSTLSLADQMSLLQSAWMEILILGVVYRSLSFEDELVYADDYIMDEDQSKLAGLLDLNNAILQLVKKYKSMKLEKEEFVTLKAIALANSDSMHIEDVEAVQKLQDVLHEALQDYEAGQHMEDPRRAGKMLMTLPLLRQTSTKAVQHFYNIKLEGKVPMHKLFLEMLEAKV

Cc1cccc(Nc2ccccc2C(=O)O)c1C
active: [2] 14.1 µM | [3] 18.2 µM | [10] 19.8 µM
not listed: [14] | [15] | [16] | [17] | [18] | [19] | [20]
inactive: all other assays above

CNCCO
not listed: [13] | [16] | [17] | [18] | [19] | [20]
inactive: all other assays above

COc1cc(C)cc(O)c1
active: [2] 20.5 µM
not listed: [13] | [17] | [18] | [19] | [20]
inactive: all other assays above

FC1(F)C(F)(F)C(F)(F)C2(F)C(F)(C1(F)F)C(F)(F)C(F)(F)C1(F)C(F)(F)C(F)(F)C(F)(F)C(F)(F)C12F (stereo unspecified)
active: [2] 37.5 µM
not listed: [13] | [15] | [16] | [18] | [19] | [20]
inactive: all other assays above

CCCCC[Si](OCC)(OCC)OCC
active: [2] 7.23 µM
not listed: [15] | [16] | [17] | [18] | [19] | [20]
inactive: all other assays above

Cc1ccc2ccccc2n1
active: [2] 58.9 µM
not listed: [16] | [18] | [19] | [20]
inactive: all other assays above

CO[Si](C)(OC)c1ccccc1
active: [2] 2.95 µM | [17] 7.98 µM
not listed: [13] | [16] | [19] | [20]
inactive: all other assays above

C=CC(C)(C)O
not listed: [16] | [18] | [19] | [20]
inactive: all other assays above

CCN(CC)c1ccc(C(=C2C=CC(=[N+](CC)CC)C=C2)c2ccc(S(=O)(=O)O)cc2S(=O)(=O)[O-])cc1
active: [2] 63.4 µM
not listed: [6] | [16] | [18]
inactive: all other assays above

CC(CCO)CCCC(C)(C)O (stereo unspecified)
not listed: [8] | [13] | [18] | [19] | [20]
inactive: all other assays above

O=C(Cl)c1cccc(C(=O)Cl)c1
active: [2] 27.5 µM
not listed: [9] | [13] | [15] | [16] | [18] | [19] | [20]
inactive: all other assays above

COc1nc(C)nc(N)n1
not listed: [8] | [9] | [13] | [15] | [16] | [18] | [19] | [20]
inactive: all other assays above

BrC1CCC(Br)C(Br)CCC(Br)C(Br)CCC1Br (stereo unspecified)
active: [1] 20.5 µM | [2] 0.95 µM | [7] 53.7 µM | [17] 2.52 µM | [12] 45.5 µM
not listed: [6] | [13] | [16] | [20]
inactive: all other assays above

[Ca+2]
not listed: [8] | [14] | [15] | [16] | [18] | [19] | [20]
inactive: all other assays above

C=C(C)[C@@H]1CCC2=CC(=O)C[C@@H](C)[C@]2(C)C1
active: [2] 2.33 µM | [11] 152 µM
not listed: [6] | [13] | [15] | [16] | [19] | [20]
inactive: all other assays above

CCOc1ccccc1OCC
active: [2] 24.9 µM
not listed: [9] | [13] | [15] | [16] | [18] | [19] | [20]
inactive: all other assays above
